# According to PubChem BioAssay:
# Activity calls are given as the source filed them.
# What was measured:
# [1] = tested on: Plasmodium falciparum Sir2 (PF13_0152, Sir2A); assay: pfSir2 binders on small-molecule microarrays, primary screen, biochemical, small-molecule microarray, 635 nm fluorescence (AID 1098); settings: small-molecule microarray binding, fluorescence 635 nm; higher = more signal;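 further: score merges spot fluorescence intensity with its signal-to-noise ratio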
# [2] = small-molecule microarray binders of probe aDKK1, primary screen, biochemical, biotinylated probe, 635/667 nm fluorescence (AID 1099); settings: higher = more signal;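 further: score merges 667nm spot fluorescence with signal to noise across triplicate slides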
# [3] = small-molecule microarray binders of probe aCHRDL2, primary screen, biochemical, biotinylated probe, 635/667 nm fluorescence (AID 1100); settings: higher = more signal
# [4] = splicing luciferase reporter signal modulators, primary screen, spliceosome inhibition project, cell-based, HEK293, splice +/- reporter (AID 1101); settings: luminescence, 24 h, higher = more signal, called active from +8 up or from −8 down;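 further: HEK293 cells carrying a splicing-competent luciferase reporter gene; test concentration not given here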
# [5] = target: Fibroblast growth factor 10 (Homo sapiens) (UniProt O15520); assay: FGF10 binders on small-molecule microarrays, primary screen, biochemical, small-molecule microarray, 635 nm fluorescence (AID 1102); settings: FGF10 binding, fluorescence 635 nm, higher = more signal
# Fibroblast growth factor 10 (Homo sapiens), sequence (O15520 whole entry, looked up): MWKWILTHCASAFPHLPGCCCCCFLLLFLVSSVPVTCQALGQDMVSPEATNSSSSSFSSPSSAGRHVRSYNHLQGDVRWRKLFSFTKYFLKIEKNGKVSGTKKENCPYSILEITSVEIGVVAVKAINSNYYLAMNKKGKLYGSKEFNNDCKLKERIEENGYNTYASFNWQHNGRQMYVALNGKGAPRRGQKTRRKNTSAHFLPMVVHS
# [6] = tested on: glycogen synthase kinase-3 (GSK3A per assay name; protocol says GSK3B); assay: GSK3 binders on small-molecule microarrays, primary screen, biochemical, small-molecule microarray, 635 nm fluorescence, GSK3A (AID 1103); settings: small-molecule microarray binding, fluorescence 635 nm; higher = more signal; further: the record names both GSK3A and GSK3B
# [7] = target: Epidermal growth factor receptor (Homo sapiens) (UniProt P00533); assay: EGFR binders on small-molecule microarrays, primary screen, biochemical, small-molecule microarray, 635 nm fluorescence (AID 1104); settings: EGFR binding, higher = more signal;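 further: score merges 667 nm emission intensity with spot signal to noise over triplicate slides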
# Epidermal growth factor receptor (Homo sapiens), sequence (P00533 whole entry, looked up): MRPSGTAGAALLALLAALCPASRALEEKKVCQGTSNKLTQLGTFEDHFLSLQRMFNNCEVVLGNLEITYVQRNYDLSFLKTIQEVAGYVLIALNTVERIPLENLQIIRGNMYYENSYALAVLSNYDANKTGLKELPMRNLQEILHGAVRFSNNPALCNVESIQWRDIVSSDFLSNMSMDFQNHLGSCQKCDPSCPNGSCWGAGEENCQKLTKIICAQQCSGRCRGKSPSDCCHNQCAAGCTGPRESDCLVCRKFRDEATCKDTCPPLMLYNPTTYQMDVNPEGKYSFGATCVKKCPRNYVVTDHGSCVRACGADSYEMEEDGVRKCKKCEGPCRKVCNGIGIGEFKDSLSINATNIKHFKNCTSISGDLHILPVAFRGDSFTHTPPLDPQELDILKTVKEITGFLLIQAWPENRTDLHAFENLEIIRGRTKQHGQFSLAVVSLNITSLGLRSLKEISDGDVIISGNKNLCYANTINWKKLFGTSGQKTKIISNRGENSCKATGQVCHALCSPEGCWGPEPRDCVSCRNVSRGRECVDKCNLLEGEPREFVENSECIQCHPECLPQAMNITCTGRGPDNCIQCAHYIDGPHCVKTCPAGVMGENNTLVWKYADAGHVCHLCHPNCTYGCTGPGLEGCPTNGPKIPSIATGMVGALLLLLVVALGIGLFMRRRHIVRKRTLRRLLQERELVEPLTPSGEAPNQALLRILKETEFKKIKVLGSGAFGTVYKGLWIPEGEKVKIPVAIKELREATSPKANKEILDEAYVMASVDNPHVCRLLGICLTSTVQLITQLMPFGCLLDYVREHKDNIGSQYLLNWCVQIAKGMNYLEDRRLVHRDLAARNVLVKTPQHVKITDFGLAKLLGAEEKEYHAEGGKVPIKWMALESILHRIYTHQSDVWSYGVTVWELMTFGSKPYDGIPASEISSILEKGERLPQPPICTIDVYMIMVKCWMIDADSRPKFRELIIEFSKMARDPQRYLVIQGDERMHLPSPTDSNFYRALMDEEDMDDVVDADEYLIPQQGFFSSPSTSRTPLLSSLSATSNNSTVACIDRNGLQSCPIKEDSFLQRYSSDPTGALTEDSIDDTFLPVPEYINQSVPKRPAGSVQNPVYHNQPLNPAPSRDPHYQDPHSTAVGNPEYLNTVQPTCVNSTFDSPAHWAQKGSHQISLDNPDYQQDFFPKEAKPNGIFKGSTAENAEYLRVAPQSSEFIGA
# [8] = target: Follistatin-related protein 3 (Homo sapiens) (UniProt O95633); assay: FSTL3 binders on small-molecule microarrays, primary screen, biochemical, small-molecule microarray, 635 nm fluorescence (AID 1105); settings: FSTL3 binding, higher = more signal;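 further: score merges emission near 667 nm and signal to noise per printed spot across three slides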
# Follistatin-related protein 3 (Homo sapiens), sequence (O95633 whole entry, looked up): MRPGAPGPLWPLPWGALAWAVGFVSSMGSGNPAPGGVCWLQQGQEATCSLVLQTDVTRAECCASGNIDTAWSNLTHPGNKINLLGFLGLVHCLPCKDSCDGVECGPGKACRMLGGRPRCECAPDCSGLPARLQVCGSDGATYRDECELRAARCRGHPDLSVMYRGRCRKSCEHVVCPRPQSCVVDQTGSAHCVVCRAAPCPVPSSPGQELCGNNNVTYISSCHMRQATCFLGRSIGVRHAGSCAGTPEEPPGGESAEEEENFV
# [9] = target: Dickkopf-related protein 1 (Homo sapiens) (UniProt O94907); assay: DKK1 binders on small-molecule microarrays, primary screen, biochemical, small-molecule microarray, 635 nm fluorescence scan (AID 1106); settings: DKK1 binding, higher = more signal;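 further: score merges emission near 667 nm with signal to noise over three replicate slides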
# Dickkopf-related protein 1 (Homo sapiens), sequence (O94907 whole entry, looked up): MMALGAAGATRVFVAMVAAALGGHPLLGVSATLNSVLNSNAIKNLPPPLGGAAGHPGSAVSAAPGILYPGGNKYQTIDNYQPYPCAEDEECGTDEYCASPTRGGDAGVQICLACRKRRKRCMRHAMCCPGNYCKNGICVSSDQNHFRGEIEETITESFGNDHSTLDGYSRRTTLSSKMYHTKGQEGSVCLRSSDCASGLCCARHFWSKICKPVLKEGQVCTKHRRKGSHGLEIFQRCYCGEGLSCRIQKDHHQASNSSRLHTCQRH
# [10] = tested on: Inhibin beta A chain (activin A); assay: INHBA (activin A) binders on microarrays, primary screen, biochemical, small-molecule microarray, 635 nm fluorescence scan (AID 1107); settings: small-molecule microarray binding, higher = more signal;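 further: mouse activin A protein probed at 4.33 µg/mL on printed slides; score merges bound-protein fluorescence near 667 nm with spot signal-to-noise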
# [11] = tested on: Human papillomavirus type 1a protein E7 (residues 44-93); assay: HPV1a E7 fragment binders on microarrays, primary screen, biochemical, small-molecule microarray, residues 44-93, 635 nm fluorescence (AID 1108); settings: small-molecule microarray binding, fluorescence 635 nm; higher = more signal;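 further: E7 fragment applied at 1 µg/mL in TBST for 1 h at 4 C; score combines spot fluorescence with its signal to noise ratio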
# [12] = modulators of HCV replicon luciferase signal, primary screen, HCV replication inhibitor project, Huh7 cells, luciferase reporter (AID 1109); settings: 48 h, higher = more signal;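 further: huh7 hepatoma cells harbouring a luciferase neomycin HCV replicon reporter; luciferase luminescence as measure of HCV replicon replication; test concentration not given here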
# [13] = target: Left-right determination factor 2 (Homo sapiens) (UniProt O00292); assay: LEFTY2 binders on small-molecule microarrays, primary screen, biochemical, small-molecule microarray, 635 nm fluorescence scan (AID 1110); settings: LEFTY2 binding, higher = more signal
# Left-right determination factor 2 (Homo sapiens), sequence (O00292 whole entry, looked up): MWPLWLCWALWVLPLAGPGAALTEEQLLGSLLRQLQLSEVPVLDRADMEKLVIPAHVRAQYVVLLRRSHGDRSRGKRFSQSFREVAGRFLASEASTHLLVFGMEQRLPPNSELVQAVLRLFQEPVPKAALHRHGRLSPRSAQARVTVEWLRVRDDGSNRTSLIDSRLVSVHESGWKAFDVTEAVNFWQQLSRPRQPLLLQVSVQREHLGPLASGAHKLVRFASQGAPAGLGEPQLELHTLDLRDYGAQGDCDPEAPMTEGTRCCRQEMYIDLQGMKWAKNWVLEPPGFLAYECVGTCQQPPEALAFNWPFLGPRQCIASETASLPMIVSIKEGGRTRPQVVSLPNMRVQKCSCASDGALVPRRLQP
# [14] = target: Calmodulin-1 (Homo sapiens) (UniProt P0DP23); assay: CALM1 binders on microarrays, EGTA buffer, profiling panel, biochemical, small-molecule microarray, Cy5-labelled CALM1 (AID 1111); settings: Cy5-CALM1 binding fluorescence, higher = more signal;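 further: labelled calmodulin applied in Tris saline Tween buffer holding calcium plus EGTA and DTT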
# [15] = target: Calmodulin-1 (Homo sapiens) (UniProt P0DP23); assay: calcium-bound CALM1 binders on microarrays, profiling panel, artefact control for SMM control-protein annotation, biochemical, small-molecule microarray, Cy5-labelled CALM1, plus calcium (AID 1112); settings: Cy5-CALM1 binding fluorescence, higher = more signal;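 further: score merges spot fluorescence with signal to noise from triplicate slides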
# [16] = small-molecule microarray binders of probe aWnt5a, primary screen, biochemical, biotinylated probe, 635/667 nm fluorescence (AID 1113); settings: higher = more signal;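 further: score merges 667 nm fluorescence intensity with signal-to-noise per printed feature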
# [17] = small-molecule microarray binders of probe aShh, primary screen, biochemical, biotinylated probe, 635/667 nm fluorescence (AID 1114); settings: higher = more signal;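 further: probe is biotin-labelled aShh protein from a stem cell growth factor screen; measures binding of labelled protein to compounds printed on the slide; score merges feature fluorescence at 667 nm with signal-to-noise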
# [18] = small-molecule microarray binders of probe aNog, primary screen, biochemical, biotinylated probe, 635/667 nm fluorescence (AID 1115); settings: higher = more signal;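 further: probe is biotinylated aNog protein used at 0.15 µg/mL for 1 h at 4 C; z-score combines 667 nm fluorescence of each spot with its signal to noise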
# [19] = target: Torsin-1A-interacting protein 1 (Homo sapiens) (UniProt Q5JTV8); assay: LAP1 binders from COS7 cell lysate, primary screen, small-molecule microarray, 635/667 nm fluorescence (AID 1116); settings: COS7-hLAP1 lysate binding, 635 nm fluorescence, higher = more signal
# Torsin-1A-interacting protein 1 (Homo sapiens), sequence (Q5JTV8 whole entry, looked up): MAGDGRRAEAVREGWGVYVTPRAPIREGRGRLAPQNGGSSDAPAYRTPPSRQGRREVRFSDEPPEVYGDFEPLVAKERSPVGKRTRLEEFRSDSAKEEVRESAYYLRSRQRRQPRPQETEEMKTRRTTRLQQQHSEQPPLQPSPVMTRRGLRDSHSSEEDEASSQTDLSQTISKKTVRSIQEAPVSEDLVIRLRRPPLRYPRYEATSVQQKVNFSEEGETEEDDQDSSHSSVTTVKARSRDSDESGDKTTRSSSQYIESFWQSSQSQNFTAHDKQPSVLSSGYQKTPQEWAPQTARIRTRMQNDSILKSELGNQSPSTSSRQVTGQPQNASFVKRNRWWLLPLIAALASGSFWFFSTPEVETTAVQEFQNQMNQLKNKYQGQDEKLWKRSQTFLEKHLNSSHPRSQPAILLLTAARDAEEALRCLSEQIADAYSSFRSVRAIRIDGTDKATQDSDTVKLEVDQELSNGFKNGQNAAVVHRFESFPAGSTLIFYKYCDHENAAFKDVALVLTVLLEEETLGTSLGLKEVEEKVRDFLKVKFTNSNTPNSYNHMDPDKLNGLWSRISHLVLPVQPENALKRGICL
# [20] = target: Alpha-bungarotoxin (Bungarus multicinctus) (UniProt P60615); assay: alpha-bungarotoxin binders on microarray, profiling panel, artefact control for SMM control protein annotation, biochemical, small-molecule microarray, Alexa647 label, 635/667 nm fluorescence (AID 1117); settings: alpha-BTX-A647 binding fluorescence, higher = more signal
# Alpha-bungarotoxin (Bungarus multicinctus), sequence (P60615 whole entry, looked up): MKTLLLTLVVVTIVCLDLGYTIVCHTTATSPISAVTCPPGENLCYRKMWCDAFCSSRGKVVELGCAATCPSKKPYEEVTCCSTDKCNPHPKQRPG
SMILES,composite z-score [1],composite z-score [2],composite z-score [3],z-score [4],composite z-score [5],composite z-score [6],composite z-score [7],composite z-score [8],composite z-score [9],composite z-score [10],composite z-score [11],z-score [12],composite z-score [13],composite z-score [14],composite z-score [15],composite z-score [16],composite z-score [17],composite z-score [18],composite z-score [19],composite z-score [20]
NC(=O)N1C(=O)C2C(C1=O)C1C=C(CCCO)C2C(c2ccc(CN3CCCC3)cc2)N1Cc1sc2ccccc2c1Cl (stereo not given),0.0883,-0.291,0.233,-0.497 (inactive),0.528,-0.42,-0.243,-0.744,-0.29,-0.0473,0.53,-2.9,-0.292,0.302,0.424,-0.0735,-0.0146,-0.342,-0.218,0.187
O=C(NCC(O)CO)C1N=C(c2ccc(OCCCO)cc2)N(c2ccccc2)O1 (stereo not given),-0.144,-0.12,-0.104,-1.13 (inactive),0.897,0.65,0.195,0.799,0.433,-0.899,1.08,-0.95,0.48,0.0138,-0.332,-0.103,-0.232,-0.243,1.35,0.282
COc1ccc(C(O)C2C=CC3C(=O)N(C)C(=O)C3N2N(c2ccccc2)c2ccccc2)cc1 (stereo not given),1.59,0.996,0.93,1.09 (inactive),0.434,0.243,-0.0923,0.585,-0.128,1.32,-1.14,-0.336,-0.302,0.531,0.625,0.0102,-0.0843,0.83,0.74,0.844
C=CCNC(=O)[C@H]1[C@@H]2C(=O)O[C@@H](c3ccccc3)[C@@H](c3ccccc3)N2[C@@H](c2ccc(OCCO)cc2)[C@]12C(=O)Nc1ccccc12,1.39,-0.106,0.747,-0.152 (inactive),-0.0719,0.164,-0.129,0.227,-0.939,-0.329,1.39,-1.4,-0.514,1.85,0.345,-0.0405,-0.0505,0.666,1.87,1.4
C=C(CCCC)C(=O)CC[C@@H](OC(=O)c1ccccc1-c1ccccc1C(=O)O)c1ccccc1OCCO,0.776,-0.286,-0.543,2.3 (inactive),1.27,-0.121,-0.215,0.27,0.373,0.959,1.19,-2.84,0.0268,0.525,-0.954,-0.096,-0.0904,-0.147,2.43,0.16
CO[C@H]1O[C@H](CO)[C@@H](OC(=O)Nc2ccccc2)[C@H](OC(=O)Nc2ccccc2)[C@H]1OC(=O)Nc1ccccc1,1.48,-0.0074,-0.0165,-0.405 (inactive),1.48,1.25,0.0428,0.41,0.183,0.232,1.5,-2.73,-0.0522,1.34,-0.12,0.0519,-0.0709,-0.273,1.75,1.05
C=CCC(OC(C)=O)[C@@H]1[C@@H](N(Cc2ccc(-c3ccccc3)cc2)C(=O)c2cccc3ccccc23)c2cc(OCCCO)ccc2N1C(=O)Cc1ccc(OC)cc1 (stereo not given in full),0.057,0.267,0.516,-0.149 (inactive),0.345,-0.102,0.0253,0.13,-0.113,1.37,-0.69,-0.235,-0.526,-0.424,0.618,-0.0405,-0.0293,-0.202,-0.278,0.313
C=C(C)[C@@H]1CC=C(C(O)C2C=CC3C(=O)N(c4ccccc4)C(=O)C3N2Nc2ccc([N+](=O)[O-])cc2)CC1 (stereo not given in full),-0.0606,0.32,0.822,-0.682 (inactive),1.27,1.31,0.613,1.44,-0.103,0.883,1.46,-0.315,1.26,-0.0515,0.261,-0.0222,-0.0119,1.24,-0.151,0.839
CCOC(=O)C[C@H]1[C@H](OC(=O)Cc2ccc3c(c2)OCO3)[C@@H](NC(=O)Cc2ccc(OC)cc2)c2cc(OCCCO)ccc2N1C(=O)Cc1ccc(OC)cc1,0.132,-0.0514,-0.178,-2.07 (inactive),0.205,0.157,-0.141,0.0597,-0.141,0.177,0.221,-1.05,-0.261,0.824,0.0314,-0.147,-0.14,0.118,0.664,-0.105
CN(C)c1ccc(C(O)C2C=CC3C(=O)N(Cc4ccccc4)C(=O)C3N2n2cnnc2)cc1 (stereo not given),0.491,-0.393,0.562,-0.394 (inactive),0.13,-0.56,0.268,-0.0523,0.114,1.28,-1.17,-0.32,0.205,-0.207,-0.363,-0.0037,0.108,-0.0086,0.304,0.255
CN1C(=O)C2C(C1=O)C1C=C(c3ccc(CO)cc3)C2C(C2CC2)N1C (stereo not given),0.028,-0.152,0.0977,-0.0431 (inactive),0.192,0.249,0.35,-0.463,-0.143,0.304,0.208,0.203,0.0075,0.0024,0.103,-0.0664,-0.138,-0.0606,0.149,0.219
